This is an account of results in PubChem BioAssay (NCI).

The nature of assay [1]: NCI Yeast Anticancer Drug Screen. Data for the rad50 strain (AID 155).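 Also: 0% = growth of vehicle-only cultures of the same strain.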 The settings on record: S. cerevisiae rad50 strain growth inhibition; at 50.0 µM; active compounds read high. Put shortly:
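A DNA repair-deficient yeast mutant serves as the test organism; compound-induced growth inhibition is calculated against vehicle-treated cells.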

Assay [2] in a line: NCI Yeast Anticancer Drug Screen. Data for the mec2-1 strain (AID 157). To be noted: S. cerevisiae mec2-1 strain, at 50.0 µM, active compounds read high. Put shortly:
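Using mec2-1 yeast: add compound, measure growth, express inhibition versus vehicle-treated cultures.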

A short description of assay [3]: NCI Yeast Anticancer Drug Screen. Data for the sgs1 mgt1 strain (AID 161).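 Also: 0% = growth of cultures given vehicle only.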 To be noted: S. cerevisiae sgs1 mgt1 strain, at 50.0 µM, active compounds read high. Summed up: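 Yeast cells carrying a defined DNA-repair defect were exposed to test compounds. Growth inhibition was measured relative to vehicle-treated controls.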
Assay [4] can be described thus: NCI Yeast Anticancer Drug Screen. Data for the cln2 rad14 strain (AID 165).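 Also: 0% = growth equal to vehicle treated cultures.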 To be noted: S. cerevisiae cln2 rad14 strain, at 50.0 µM, active compounds read high. Summed up:
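Yeast strain cln2 rad14, bearing defects in cell cycle control and DNA repair, serves as the test system; values reflect growth inhibition compared with vehicle.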

Assay [5] in a line: NCI Yeast Anticancer Drug Screen. Data for the bub3 strain (AID 167). The settings on record: S. cerevisiae bub3 mutant strain, at 50.0 µM, active compounds read high. Put shortly: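 Inhibition values come from growth of compound-treated mutant yeast normalised to vehicle-treated controls.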
The nature of assay [6]: NCI Yeast Anticancer Drug Screen. Data for the mlh1 rad18 strain (AID 175). The settings on record: S. cerevisiae mlh1 rad18 strain growth inhibition; at 50.0 µM; active compounds read high. Put shortly: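 Steps: expose repair-defective yeast to compound; measure growth; express inhibition against vehicle-treated controls.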

Compounds without any hit were thinned out: in the full panel of roughly 79,000, 15% have a hit. A number with no mark means an inactive call. Activity calls are given as the source filed them. Rule as the data show it: active = growth inhibition above about 70%; inactive = the rest.

Turning to `ONc1ncnc2nc[nH]c12`, the growth inhibition in assay [1] is -8.65%; in assay [2] it was 5.4%; in assay [3] it was 3.8%; in assay [4], -1.65%; in assay [5], -2.45%; in assay [6] it was -11.3%.
Turning to `COc1ccc(Cc2cc(N=O)c(OC)cc2O)cc1`, the growth inhibition in assay [1] was -12.4%; in assay [2], -7.3%; in assay [3], 1.15%; in assay [4], -21.5%; in assay [5], -3.6%; in assay [6], -10.7%.
For the compound `Nc1nnc(-c2ccc(-c3nnc(N)o3)cc2)o1`, the growth inhibition in assay [1] is -33.6%; in assay [2] it was -12.9%; in assay [3], -8.55%; in assay [4], -31.1%; in assay [5], 4.05%; in assay [6] it was -7.25%.
`O=C1c2ccccc2C(=O)N1Cc1ccccc1-c1c2nc(c(-c3ccccc3CN3C(=O)c4ccccc4C3=O)c3ccc([nH]3)c(-c3ccccc3CN3C(=O)c4ccccc4C3=O)c3nc(c(-c4ccccc4CN4C(=O)c5ccccc5C4=O)c4ccc1[nH]4)C=C3)C=C2`: the growth inhibition is 11.8% in assay [1]; -1.55% in assay [2]; -0.8% in assay [3]; -3.4% in assay [4]; 13.6% in assay [5]; -14% in assay [6].
`CCOc1ccc(/C=C/c2ccc(OCC)cc2)cc1`: the growth inhibition in assay [1] was -4.65%; in assay [2], -16.4%; in assay [3] it was -8.9%; in assay [4], -1.5%; in assay [5], 8.55%; in assay [6], -24.3%.
For the compound `Cc1ccc(SCC(CF)OCn2cc(F)c(=O)[nH]c2=O)cc1` (stereo unspecified), the growth inhibition in assay [1] was -7.85%; in assay [2], -13%; in assay [3] it was -12.2%; in assay [4], -22.2%; in assay [5] it was 1.95%; in assay [6], -8.05%.
For `Cc1cccc(NCN2C(=O)c3ccccc3C2=O)c1`, the growth inhibition in assay [1] was -1.8%; in assay [2], 8.75%; in assay [3], 3.8%; in assay [4] it was -16.4%; in assay [5], 18.7%; in assay [6], -1.7%.
For the compound `CCOC(=O)C(C)N1CCCCCC1` (stereo unspecified), the growth inhibition was -28.8% in assay [1]; -30.4% in assay [2]; -17.8% in assay [3]; -28.5% in assay [4]; -8.25% in assay [5]; -10.8% in assay [6].
With `CN1C2=C(CC3=C1CC(C)(C)CC3=O)C(=O)CC(C)(C)C2`, the growth inhibition is -18.6% in assay [1]; -12.9% in assay [2]; -20.1% in assay [3]; -4.25% in assay [4]; -27.6% in assay [5]; -34.7% in assay [6].
As to `O=C1OC(=Nc2ccccc2Cl)c2ccccc21`, the growth inhibition in assay [1] was -21.6%; in assay [2] it was -21.5%; in assay [3] it was -5.05%; in assay [4] it was -9.1%; in assay [5], 14.5%; in assay [6], 18.3%.
`CCCCCCCN=C(N)CSSCC(N)=NCCCCCCC`: the growth inhibition in assay [1] is 98.9% (active); in assay [2], 99% (active); in assay [3], 99.3% (active); in assay [4] it was 98.7% (active); in assay [5] it was 98.9% (active); in assay [6], 99.2% (active).
For `COC(=O)NC(=Nc1ccc(Oc2ccccc2)cc1NC=O)NC(=O)OC`, the growth inhibition is 0.15% in assay [1]; -14.8% in assay [2]; -13.6% in assay [3]; 25.4% in assay [4]; 15.9% in assay [5]; 11.5% in assay [6].
As for `c1ccc2cc3c(cc2c1)Cn1c-3nc2ccccc21`, the growth inhibition in assay [1] is 19.4%; in assay [2] it was -8.7%; in assay [3] it was 13.2%; in assay [4] it was 6.55%; in assay [5], 11.4%; in assay [6] it was 27.8%.
With `Cc1ccc(-c2cn3c(nc4ccccc43)c(-c3ccccc3)n2)cc1`, the growth inhibition is -25.6% in assay [1]; -26.9% in assay [2]; -41.6% in assay [3]; -53.4% in assay [4]; -26.1% in assay [5]; -45% in assay [6].
`NC(N)=NC(N)=Nc1ccccc1Br`: the growth inhibition in assay [1] is -20.9%; in assay [2], -19.5%; in assay [3], -4.4%; in assay [4], -26.1%; in assay [5], 7.05%; in assay [6], -3.85%.
With `N#CCCN(C1=NN(C(=O)CC(=O)Nc2ccccc2Cl)C(c2ccccc2)C1)c1ccc(Cl)cc1` (stereo unspecified), the growth inhibition in assay [1] was 28.4%; in assay [2], 19.1%; in assay [3] it was -10.1%; in assay [4], 25.9%; in assay [5] it was 16.1%; in assay [6], 3.95%.
For `C/C=C(\C)C(C#N)(CCCC)C(=O)OCC` (stereo unspecified), the growth inhibition was 0.3% in assay [1]; -17.2% in assay [2]; -6.35% in assay [3]; -14.7% in assay [4]; -25.4% in assay [5]; -24.2% in assay [6].
Consider `CC1=C(C(=O)CC(=O)C(=O)Nc2ccc(C)cc2C)Sc2ccccc2N1`, for which the growth inhibition in assay [1] is -1.55%; in assay [2], -20.9%; in assay [3], -33%; in assay [4] it was -9.8%; in assay [5] it was 6.2%; in assay [6], 24.6%.
Turning to `S=C(Nc1ccccc1)N1CC2C3CCC(O3)C2C1` (stereo unspecified), the growth inhibition in assay [1] is 16.6%; in assay [2], 12.6%; in assay [3] it was 10.2%; in assay [4], 3.15%; in assay [5] it was 22.5%; in assay [6], 22.6%.
In the case of `COC(=O)c1ccc(S(=O)(=O)O)cc1[N+](=O)[O-]`, the growth inhibition was 3.05% in assay [1]; 11.9% in assay [2]; 2.5% in assay [3]; -11.2% in assay [4]; 11.8% in assay [5]; 24.4% in assay [6].
As for `COC(=O)CC1NC(=O)[C@]1(C)[C@H](C)O` (stereo partly specified), the growth inhibition in assay [1] was -37.1%; in assay [2], -16.2%; in assay [3], -33%; in assay [4], -14.3%; in assay [5], -48.4%; in assay [6] it was -48.9%.
